Compound activity as filed in PubChem BioAssay.
Shown are actives, neighbours in structure and some others; about 5.3% of the full set was active somewhere.
HCV inhibitor – qHTS Assay for Inhibitors of Hepatitis C Virus (HCV); Huh7.5.1 HCVcc-Cre infection, luciferase reporter, 44 h; Potency, µM (top dose mostly 41.8 µM), inactives show top-dose activity change, negative = inhibition, actives largely listed as inhibitors; 340,000 compounds, 3.4% hits; active = well fitted inhibition curve with a large enough effect; inconclusive = small, poorly fitted or top-dose-only effect, or another doubt; inactive = no such curve, though single readings can be large or run the other way
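A cell-based infection assay in which seeded cells (1,000 per well) receive test compound after 4 h, are inoculated with HCVcc-Cre at approximately 0.5 moi, and are incubated 44 h before luminescence detection.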
Marburg entry inh – qHTS for inhibitors of binding or entry into cells for Marburg Virus | Marburg virus pseudotyped entry inhibition, cell reporter | Potency, µM (highest dose often 37.8 µM), for inactives: at the highest dose activity change, negative = inhibition, most hits filed as inhibitors | 300,000 compounds, 1.8% hits | AID 540276, 2011; calls by dose curve; tested in HEK293 cells
Vaccinia Venus – qHTS for Stage-Specific Inhibitors of Vaccinia Orthopoxvirus: Venus Reporter Primary qHTS; 330,000 compounds, 0.46% hits; Potency, µM (titrated, usually from 36.5 µM), without a hit: top-dose activity change, negative = inhibition, usual class: inhibitors; AID 720580, 2013; Vaccinia virus Venus reporter expression, fluorescence; calls by dose curve; tested in A549 cells; note: nearly all actives have a fitted effect of over 30% in size
VACV mCherry inh – qHTS for Stage-Specific Inhibitors of Vaccinia Orthopoxvirus: mCherry Reporter Primary qHTS; Vaccinia virus mCherry reporter infection, fluorescence; Potency, µM (doses to about 36.5 µM), for the others: at the highest dose activity change, negative = inhibition, usual class: inhibitors; 310,000 compounds, 0.63% hits; AID 720579, 2013; calls by dose curve; tested in A549 cells; note: nearly all actives have a fitted effect of over 35% in size
FMDV inh – High Throughput Screening for Foot and Mouth Disease Virus Antivirals | FMDV antiviral cell-based qHTS | Potency, µM (doses to about 57.9 µM), without a hit: at the highest dose activity change, negative = inhibition, hits mostly inhibitors | 410,000 compounds, 1.2% hits; calls by dose curve; tested in HEK293T cells; note: read-out not given here; nearly all actives have a fitted effect of over 45% in size
Lassa entry inh – qHTS for Inhibitors of binding or entry into cells for Lassa Virus. Lassa virus pseudotype entry inhibition, cell reporter. 300,000 compounds, 1.2% hits. Potency, µM (doses to about 37.9 µM), for the others: top-dose activity change, negative = inhibition, hits mostly inhibitors; calls by dose curve; tested in HEK293 cells; note: nearly all actives have a fitted effect of over 50% in size
Starred values were filed as active, the others as inactive; i = inactive; ? = inconclusive; nt = no result shown; ! = a repeat was not active; [ ] = remark or other dose. % is set by controls: 0 for no effect and ±100 for the full control effect; potency is the fitted concentration of half-maximal effect.

SMILES	HCV inhibitor	Marburg entry inh	Vaccinia Venus	VACV mCherry inh	FMDV inh	Lassa entry inh
O=C1c2cccc3cccc(c23)C(=O)N1CCN1CCN(CC(O)COCc2ccc(Cl)cc2)CC1 (configuration not stated)	11.2µM*	?	?	11.2µM*	?	18.4µM*
COc1c(-c2coc3cc4c(cc3c2=O)CC(OC(C)=O)C(C)(C)O4)ccc2c1C=CC(C)(C)O2 (configuration not stated)	nt	nt	-3.4%	-4.1%	?	nt
Cc1cc(C2=NNC(=NC3CCCCC3)SC2)c(C)n1-c1c(C)n(C)n(-c2ccccc2)c1=O	-26.8%	-41.0%	-29.7%	-20.6%	-0.6%	2.6%
COc1ccc(OC)c(S(=O)(=O)N2CCC(C(=O)Nc3cccc(C(F)(F)F)c3)CC2)c1	?	?	?	nt	25.1µM*	-29.7%
Cc1ccc(S(=O)(=O)NC(CC(C)C)C(=O)NCC(c2ccco2)N2CCCCC2)cc1 (configuration not stated)	-5.1%	nt	nt	nt	10µM*	nt
Cc1c(C(=O)NCc2cccnc2)oc2ccc(S(=O)(=O)N3CCCCCC3)cc12	11.2µM*!	-5.7%	nt	nt	-28.7%	-14.6%
Cc1ccn2c(-c3csc(NCc4ccccc4)n3)c(C)nc2c1	10µM*	?	?	nt	15.8µM*	?
COc1ccccc1NC(=O)NNC(=O)CCc1ccccc1	2.7%	-16.3%[46.1 µM]	-6.4%	-12.7%	10.3%	9.0%[46.1 µM]
C#CCOCCOCCOCCNc1nc(N2CCN(C(=O)CCCCCCCCCCNC(=O)[C@H](CCCCN)n3cc(C)nn3)CC2)nc(N2CCN(C(=O)CCCCCCCCCCNC(=O)[C@@H]([C@H](C)CC)n3cc(CCCCCN)nn3)CC2)n1	22.4µM*	nt	nt	nt	nt	nt
Cn1c(=O)c(-c2cc(F)cc(F)c2)nc2cncnc21	nt	nt	nt	nt	-19.5%	nt
COc1ccccc1NC(=O)CSc1nc2n[nH]c(C)c2c(=N)n1-c1ccccc1Cl	11.2µM*	14.6µM*	nt	nt	?	?
COc1cccc(CN2CCC3(CCC(CNC(=O)c4cc(C)nn4C)O3)CC2)c1OC (configuration not stated)	nt	nt	0.9%	-4.3%	-7.3%	nt
Cn1cc([C@@H]2C[C@H]3CN(Cc4cccc(Cl)c4)C(=O)[C@]34CCCN24)c(-c2ccccc2)n1	10µM*	?	-11.0%	?	-12.0%	?
CNc1cc(C)nc(-n2nc(C)cc2C)n1	3.6%	0.2%	-5.0%	nt	19.2%	1.6%
CCCNC(=O)N1CCN(S(=O)(=O)c2ccc3c(c2)OCCO3)CC1	-6.8%	nt	nt	nt	-12.9%	nt
CCOc1cc(C(Nc2cc(C)ccn2)c2ccc3cccnc3c2O)ccc1OC (configuration not stated)	nt	?	-8.6%[7.34 µM]	i[7.34 µM]	-18.3%	5.62µM*
COc1ccc(CCNC(=O)CCc2cn(Cc3ccccc3Cl)c3ccccc23)c(OC)c1	nt	nt	-12.3%	-11.0%	-2.7%	?
O=C(c1nnsc1S(=O)(=O)c1ccc(Cl)cc1)N1CCOCC1	?	?	?	?	15.8µM*	?
CCOC(=O)CSc1nc2ccc(N3CCOCC3)cc2c(=O)n1Cc1ccc2c(c1)OCO2	3.98µM*	nt	nt	nt	nt	nt
Cc1ccc2nccc(/C=C/c3ccc(N(C)C)cc3)c2c1	nt	nt	13.6%	-24.0%	nt	nt
COc1ccc(NC(=O)CSc2nc(-c3cccc(C)c3)[nH]c2-c2ccccc2)cc1OC	nt	-25.5%[46.1 µM]	-28.5%	?	0.0%	-20.9%[46.1 µM]
COc1ccc([C@@H](C)C(=O)c2ccc(O)cc2O)cc1	nt	nt	nt	nt	-6.2%	nt
O=C(c1ccc2c(c1)N(Cc1ccccc1)C(=O)c1ccccc1S2(=O)=O)N1CCN(c2ccccc2)CC1	nt	19.1%[46.1 µM]	-6.5%	-11.6%	-10.0%	0.8%[46.1 µM]
COc1cc2c(cc1NC(=O)/C=C/c1ccccc1)oc1ccccc12	7.08µM*	?	-10.8%	-4.8%	nt	?
COc1cc(CNCCc2ccccc2)cc(Cl)c1OCc1ccccc1	?	?	?	10µM*	?	?
Cc1ccn2cc(-c3cccc(S(=O)(=O)N4CCCC4)c3)nc2c1	11.2µM*	?	-17.2%	i	-2.5%	?
COc1cc(COCC(O)CN2CCN(CCN3C(=O)c4cccc5cccc(c45)C3=O)CC2)cc(OC)c1OC (configuration not stated)	3.55µM*	?	?	-22.6%	?	-10.0%
COc1ccc(C(=O)Nc2ccc(Cl)c(S(=O)(=O)Nc3ccccc3OC)c2)cc1	?	2.82µM*	?	?	-8.8%	?
CN1/C(=C\C(=O)COC(=O)c2ccccc2O)C(C)(C)c2ccccc21	?	nt	-14.4%[7.34 µM]	-7.1%[7.34 µM]	-28.2%	nt
